Assay outcomes: PubChem BioAssay, several laboratories
An excerpt weighted towards active compounds, which were near 3.6% of everything screened.
NFkB transloc inh – inhibitors of IL-1B driven NFkB p65 nuclear import, primary screen, imaging, HUVEC, IL-1B stimulus, high-content imaging; 94,000 compounds, 0.43% hits; AID 796, 2007; inhibition, % at 2 µM; HUVEC IL-1B NFkB p65 nuclear translocation imaging;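 active means inhibition above about 30% together with a positive call from visual inspection of the well image, limit read from the data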;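 further: nuclear over cytoplasmic p65 intensity ratio measured by imaging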
NFkB transloc pot – enhancers of NFkB p65 translocation in HUVEC – imaging, IL-1B stimulus, high-content imaging, primary screen | HUVEC IL-1B NFkB p65 nuclear translocation imaging | activation, % at 2 µM | 94,000 compounds, 0.3% hits;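 active means activation above 40%, about the mean plus 3 SD, also judged a hit on visual image review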;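 further: percent activation is computed from the nuclear over cytoplasmic p65 intensity ratio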
ERa coact pot – enhancers of ERα–SRC-1 coactivator binding, primary screen, biochemical, TR-FRET, ERα LBD, low estradiol | TR-FRET ERalpha-LBD/SRC-Cy5 coactivator binding, 2 h; 100 = basal binding, no effect | 86,000 compounds, 1.3% hits | Estrogen receptor (Homo sapiens), P03372 | AID 639, 2007 | coactivator binding (% of control), % at 25.6 µM; in the data active means activity above about 200%;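 further: binding measured in presence of low estradiol as agonist stimulus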
Target sequence (P03372 whole entry, looked up, the tested form may be a part): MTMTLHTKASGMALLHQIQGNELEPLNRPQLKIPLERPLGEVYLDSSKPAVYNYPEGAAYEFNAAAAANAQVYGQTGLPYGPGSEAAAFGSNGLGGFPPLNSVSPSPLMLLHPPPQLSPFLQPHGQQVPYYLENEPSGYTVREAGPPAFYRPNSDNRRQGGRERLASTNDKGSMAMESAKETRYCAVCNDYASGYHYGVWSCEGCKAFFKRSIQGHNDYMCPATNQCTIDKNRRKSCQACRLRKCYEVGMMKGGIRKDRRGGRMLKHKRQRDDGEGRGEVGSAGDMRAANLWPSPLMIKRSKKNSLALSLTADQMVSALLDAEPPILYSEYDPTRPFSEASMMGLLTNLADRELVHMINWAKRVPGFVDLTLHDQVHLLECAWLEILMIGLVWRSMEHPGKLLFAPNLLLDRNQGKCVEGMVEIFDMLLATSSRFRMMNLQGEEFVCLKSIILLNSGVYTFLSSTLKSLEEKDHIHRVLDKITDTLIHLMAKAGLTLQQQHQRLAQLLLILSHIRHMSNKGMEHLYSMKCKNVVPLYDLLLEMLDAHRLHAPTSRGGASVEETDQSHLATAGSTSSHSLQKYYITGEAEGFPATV
HUVEC tox IL1B – cytotoxicity in IL-1B stimulated HUVEC, primary screen, cytotoxicity control for IL-1B NFkB translocation project, imaging, Hoechst nuclear count, IL-1B stimulus | 94,000 compounds, 0.41% hits | HUVEC cell count loss | cell count reduction, % at 2 µM;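 active means cell count reduction more than 3 SD above the screen-wide mean, cut at about 70% in these data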
ERb SRC1 inh – inhibitors of ERβ-SRC1 coactivator interaction, primary screen, biochemical, TR-FRET, ERβ LBD, SRC-1 peptide | TR-FRET ER-beta LBD / SRC1-Cy5 peptide binding; receptor agonist-loaded with 1 µM estradiol | inhibition, % at 25.6 µM | 86,000 compounds, 1.3% hits;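 active means compounds whose percent inhibition of the receptor-coactivator binding signal exceeds about 50% in the single-dose screen, limit read from the data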
ERa coact inh – ERα–SRC-1 coactivator interaction inhibitors, primary screen, biochemical, TR-FRET, ERα LBD, estradiol-bound | TR-FRET ER-alpha LBD / SRC-1 peptide | inhibition, % at 25.6 µM | 86,000 compounds, 1.7% hits; in the data active means inhibition above about 50%
Large screens that a line does not name were inactive; [ ] = remark or other dose.

CCOc1ccc(OCC)c(NC(=O)Nc2ccc3c(c2)N(C)C(=O)CS3)c1	none
O=C(COc1ccccc1Cl)NCc1ccco1	NFkB transloc inh 98.7, HUVEC tox IL1B 80.4
Cc1ccc(F)c(NC(=O)C2CCCCC2C(=O)O)c1 (stereo unspecified)	none
Cn1c(=O)c(=O)n(C)c2cc(S(=O)(=O)Nc3ccc4c(c3)OCCO4)ccc21	none
Cc1nc(NC(=O)c2ccc(Br)s2)sc1C(=O)N(C)C	none
CC1CC(C)CN(S(=O)(=O)c2ccc(C(=O)Nc3sccc3C(N)=O)cc2)C1 (stereo unspecified)	ERa coact pot 252.9[fluorescence artefact?]
CCCC1=NN2C(=N)/C(=C\c3ccc(SCc4ccco4)o3)C(=O)N=C2S1	ERb SRC1 inh 69.5, ERa coact inh 83.8[fluorescence artefact?]
Cc1onc(-c2ccccc2Cl)c1C(=O)Nc1cccc2nsnc12	ERa coact pot 262.6[fluorescence artefact?]
O=C(O)[C@@H](c1ccccc1)N1Cc2ccccc2C1=O	ERa coact pot 597.4[fluorescence artefact?]
Nc1nc2ccc(O)cc2s1	NFkB transloc inh 35
CCc1ccc(C2CC(c3ccccc3)n3ncnc3N2)cc1 (stereo unspecified)	NFkB transloc pot 41.7
COc1ccc(NC(=O)C2CCN(c3cc(-c4ccccc4)nc4ncnn34)CC2)cc1OC	none
Nc1nc(Nc2cccc3ccccc23)nc(C2CCCC2=O)n1 (stereo unspecified)	ERa coact pot 260.6[fluorescence artefact?] (no result: NFkB transloc inh, NFkB transloc pot, HUVEC tox IL1B)
O=C1c2ccccc2NC(c2ccncc2)N1c1ccccn1 (stereo unspecified)	NFkB transloc inh 62
